Sampled rows, rich in hits. Any-hit rate of the full collection: about 3.4%.
TEAD-YAP block: TEAD-YAP interaction inhibition; HEK-TIYL cells, TEAD-Gal4/YAP UAS-luciferase luminescence; inhibition, % at 9.12 µM; hit rate 1.4% among 640,000; AID 1259422; in the data active means inhibition above about 32%
GPR151 ag: human GPR151 activation. Q8TDV0. PathHunter beta-arrestin GPR151 cells, luminescence. activation, % at 11.2 µM. hit rate 1% among 650,000. AID 1508602; in the data active means activation above about 4.9%
FBW7 act: human FBW7 E3 ligase activation, primary screen. Q969H0. AlphaScreen FBW7–phospho-cyclin E peptide binding, activator screen. normalized activity (activation), % at 26.1 µM. hit rate 0.13% among 650,000. AID 1259310; in the data active means normalized activity above about 1.9%;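 further: purified mutant Fbw7 with reduced substrate affinity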
MITF primary: human MITF inhibition, primary screen; O75030; AlphaScreen MITF homodimerization, bead proximity signal; inhibition, % at 2.6 µM; hit rate 0.91% among 650,000; AID 1259374; in the data active means inhibition above about 50%
GPR151 conf act: human GPR151 activation, confirmation screen; AID 1508609; shares compounds with GPR151 ag; GPR151 PathHunter beta-arrestin cells, luminescence, 90 min; % of EA-reagent control over plate median; 6,700 tested, under 10 active; activation, % at 11.2 µM;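 active means mean percent activation across replicates above the confirmation screen cutoff of 4.91%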
GPR119 counter: counter-screen for GPR151 activators: effect on human GPR119 | activation, % at 11.2 µM | AID 1508611 | GPR119 PathHunter beta-arrestin cells, luminescence, 90 min; 0 = compound-well median, 100 = enzyme-acceptor control | hit rate 0.3% among 6,700 | shares compounds with GPR151 ag;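 active means mean percent activation in the counterscreen above 29.09%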;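 further: counterscreen on off-target GPR119 to flag nonselective hits from the GPR151 activator screen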
Target sequence (Q8TDV5 whole entry, looked up): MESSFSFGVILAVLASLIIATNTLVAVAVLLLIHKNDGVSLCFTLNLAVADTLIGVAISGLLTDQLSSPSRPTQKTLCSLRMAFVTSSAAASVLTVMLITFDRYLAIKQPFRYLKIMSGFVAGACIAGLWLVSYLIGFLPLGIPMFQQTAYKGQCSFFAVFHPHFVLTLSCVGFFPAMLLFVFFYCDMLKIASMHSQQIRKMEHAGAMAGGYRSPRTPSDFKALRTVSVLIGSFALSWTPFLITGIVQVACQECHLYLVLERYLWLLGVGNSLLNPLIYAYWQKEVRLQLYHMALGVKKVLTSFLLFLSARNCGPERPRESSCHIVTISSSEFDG
Numbers stand for hits; 0 = inactive; - = no result given; ! = repeats disagree.

SMILES	TEAD-YAP block	GPR151 ag	FBW7 act	MITF primary	GPR151 conf act	GPR119 counter
COCC(=O)NC1CCN(C(=S)Nc2ccc(Cl)cc2)CC1	0	7.4	0	0	0	0
CCOCCCNC(=O)C(NC(=O)C1CCC(=O)N1)c1ccccc1 (centres undefined)	0	5.6	0	0	0	0
Cc1ccc(NC(=S)NC(=O)CCC2CC(C)OC2=O)cc1 (centres undefined)	0	0	0	0	-	-
Cc1cc(C)cc(NC(=O)C(C)N2C(=O)c3ccccc3C2=O)c1 (centres undefined)	0	0	0	0	-	-
COc1ccc(-n2nnc3c(N4CCN(C(=O)Cc5ccc(Cl)cc5)CC4)ncnc32)cc1	0	5.5	0	0	0	0
CCN(CC)C(=O)C1CCCN(c2cc(C(=O)NCCN(C(C)C)C(C)C)ccn2)C1 (centres undefined)	0	6.2	0	0	0	0
O=C(NNC(=O)c1cc2sccc2nc1C(F)(F)F)c1ccccc1	0	0	0	0	-	-
COc1ccc(OC)c(C2NC(C(=O)O)C3C(=O)N(c4ccccc4)C(=O)C23)c1 (centres undefined)	0	5.2	0	0	0	0
CC(NC(=O)c1ccc(F)cc1)c1ccc2c(c1)OCCO2 (centres undefined)	0	0	0	0	-	-
C=CC(=O)Oc1ccc(N2Cc3ccccc3C2=O)cc1	0	0	0	0	-	-
COc1cccc(C(=O)Nn2c(-c3cccc(OC)c3)nc3ccccc3c2=O)c1	0	0	0	0	-	-
C[C@H](O)[C@H]1NC(=O)[C@H]2CN(C(=O)c3ccc4ccccc4c3)CCN2C1=O	0	6.2	0	0	0	0
Nc1nnnn1/N=C\C=C\c1ccccc1	0	9.2	0	0	0	0
O=C(Nc1nnc(-c2cccc([N+](=O)[O-])c2)s1)c1cccs1	0	8.6	0	0	0	0
CCCCN(CC)C(=O)/C=C/c1cc(OC)c(OC)c(OC)c1	0	5.0	0	0	0	0
CCSc1ccccc1C(=O)Nc1ccc(S(=O)(=O)N2CCOCC2)cc1	0	6.5	0	0	0	0
COc1ccccc1N1CCN(C2CCCN(C(=O)CN3CCOC3=O)C2)CC1 (centres undefined)	0	0	0	0	-	-
NC(=O)NC(=O)COc1ccc(F)cc1Br	0	8.2	0	0	0	0
COc1cc(Nc2ncnc3c2nc(-c2csc4ccccc24)n3C(C)C)cc(OC)c1OC	0	0	0	0	-	-
CN1C(=O)/C(=C/c2ccc(O)cc2)N(C)C1=S	0	0	0	0	-	-
CC(=O)c1ccc(OC(=O)CN2CC(=O)Oc3ccccc32)cc1	0	0	0	0	-	-
O=C(O)CCC/C=C\C[C@H]1[C@@H](/C=C/[C@@H](O)CCc2ccccc2)[C@H](O)C[C@H]1O	-	0	-	0	-	-
CC(NC(=O)CCn1c(=O)[nH]c2ccsc2c1=O)C12CC3CC(CC(C3)C1)C2 (centres undefined)	0	12.0	0	0	0	0
CCCNc1nc(-c2ccc(C(=O)N3CCN(C)CC3)cc2)nc2c1ncn2-c1ccsc1	0	0	0	0	-	-
Cc1ccc(N(CC(=O)NC2CC3CCC2C3)S(C)(=O)=O)cc1Cl (centres undefined)	0	0	0	0	-	-
SMILES	TEAD-YAP block	GPR151 ag	FBW7 act	MITF primary	GPR151 conf act	GPR119 counter
COc1cccc(C=O)c1OC(=O)c1ccc2ccccc2c1	0	0	0	0	-	-
COc1ccc(CN2CCN(Cc3cccc(OC)c3O)CC2CCO)cc1C (centres undefined)	0	0	0	0	-	-
COc1ccc(CCNc2cc(Nc3cnccn3)ncn2)cc1	0	0	0	0	-	-
CN(Cc1ccccc1)C(=O)CCC1CCN(C(=O)C2(c3ccccc3)CC2)CC1	0	0	0	0	-	-
COCCNc1nc2nonc2nc1N(C)CC1CCCCN1C (centres undefined)	0	0	0	0	-	-
NS(=O)(=O)c1ccc(NC(=O)Cn2nnc(-c3ccccc3Br)n2)cc1	0	0	0	0	-	-
NS(=O)(=O)c1ccc(S(=O)(=O)Nc2ccc(F)c(Cl)c2)cc1	0	0	0	0	-	-
O=C1CN(c2ccc(S(=O)(=O)N3CCCC3)cn2)CCN1	0	0	0	0	-	-
COc1ccc(CNC(=O)C2CCN(c3nc4ccccc4n4cccc34)CC2)cc1	0	7.5	0	0	0	0
CC(=O)Oc1ccccc1/C=C1/SC(=S)N(C2CCS(=O)(=O)C2)C1=O (centres undefined)	0	0	0	0	-	-
CCCNc1cc(C)nc(Nc2ccccc2)n1	0	14	0	0	0	0
CCOC(=O)C1CCCN(C(=O)c2cc(S(=O)(=O)N3CCOCC3)cn2C)C1 (centres undefined)	0	9.2	0	0	0	0
Cc1nn(C)c(C)c1-c1ncc(C(=O)Nc2ccccc2)s1	0	5.7	0	0	0	0
O=C(COc1ccccc1)NCCCS(=O)(=O)N1CCN(c2ncccn2)CC1	0	0	0	0	-	-
COc1ccc(CSc2ccc(C(=O)Nc3cc(F)cc(F)c3)cc2[N+](=O)[O-])cc1	0	0	0	0	-	-
COc1ccccc1C(=O)Nc1ccc(N2CCCS2(=O)=O)cc1	0	0	0	0	-	-
CC(C)(Sc1cc(C(C)(C)C)c(O)c(C(C)(C)C)c1)Sc1cc(C(C)(C)C)c(O)c(C(C)(C)C)c1	0	11!	0	0	0	0
Cc1ccc(NC(=O)C(CC(=O)O)NCc2ccco2)cc1 (centres undefined)	0	7.6	0	0	0	0
Cc1ccc(NC(=O)CC2(CC(=O)O)CCCCC2)c(C)c1	0	5.7	0	0	0	0
FC(F)(F)c1ccc(Cn2cnc3c(NCc4cccc(C(F)(F)F)c4)nc(Nc4nccc5ccccc45)nc32)cc1	0	5.6	0	0	0	0
CC(=O)Nc1ccc(S(=O)(=O)c2ccc([N+](=O)[O-])cc2)cc1	0	0	0	0	-	-
Cn1nc([N+](=O)[O-])c2c(-c3nc4ccccc4n3C)c(N)n(CCc3ccccc3)c2c1=O	0	6.0	0	0	0	0
O=C(NC1CCS(=O)(=O)C1)/C(=C/c1cn(-c2ccccc2)nc1-c1cccs1)NC(=O)c1ccccc1 (centres undefined)	0	5.8	0	0	0	0
O=C(NCCc1nnc2n1CCN(Cc1ccccc1-c1ccco1)CC2)C1CCCO1 (centres undefined)	0	7.1	0	0	0	0
Cc1csc(=Nc2ccccc2F)n1/N=C/c1ccsc1	0	0	0	0	-	-
N#Cc1ccc(C(=O)Nc2ccccc2N2CCCC2)c(F)c1	0	14	0	0	0	0
COc1cccc(NC(=O)Cn2c3ccccc3c(=O)c3ccc(Cl)cc32)c1	0	0	0	0	-	-
Nc1ncnc(N2CCc3ccccc3C2)c1[N+](=O)[O-]	0	0	0	0	-	-

Bioassay records (PubChem BioAssay)
